From PubChem BioAssay (EPA / NIEHS)
Values joined by “and” are separate entries in the source; they are usually repeats but may differ in a detail not shown here. Equal values may be shown once. Active and inactive are the calls of the source. How the source made its calls: active means hit-call score of the fitted dose curve at least 0.9, where 1 is the maximum; inactive means score below 0.9.

test system: not listed separately; experiment: CCTE_Padilla_ZF_Score.Blood_pooling: CCTE's 144 Hour Post-fertilization zebrafish Assay Score for Blood Pooling, Padilla Lab (AID 2284415)
Summary of the method: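 Blood pooling was scored at 6 dpf under a stereo microscope by two blinded assessors, fitted upward against DMSO. Single embryos were dosed at 6–8 hpf in 10% Hanks', kept sealed at 26C (14:10 h cycle) and rinsed at 5 dpf.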

| SMILES | outcome |
| --- | --- |
| O=C(O)CCC(F)(C(F)(F)F)C(F)(F)F | inactive |
| O=C(O)C(F)(F)C(F)(F)C(F)(F)C(F)(F)C(F)(F)C(F)(F)F | inactive |
| O=C(O)C(F)(F)C(F)(F)C(F)(F)C(F)(F)C(F)(F)C(F)(F)C(F)(F)C(F)(F)C(F)(F)C(F)(F)F | inactive |

test system: not listed separately; experiment: CCTE_Padilla_ZF_Score.Any: CCTE's 144 Hour Post-fertilization zebrafish Assay Score for Any Mortality or Malformation, Padilla Lab (AID 2284416)
Summary of the method: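 Wild-type zebrafish embryos with chorions, one per well in 10% Hanks' from 6–8 hpf, dosed in sealed plates at 26 C, 14:10 h light:dark; rinsed at 5 dpf; blinded scoring at 6 dpf for death or malformation, versus DMSO.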

| SMILES | outcome | AC50 |
| --- | --- | --- |
| O=C(O)CCC(F)(C(F)(F)F)C(F)(F)F | inactive |  |
| O=C(O)C(F)(F)C(F)(F)C(F)(F)C(F)(F)C(F)(F)C(F)(F)F |  | 98.9 µM (active) |
| O=C(O)C(F)(F)C(F)(F)C(F)(F)C(F)(F)C(F)(F)C(F)(F)C(F)(F)C(F)(F)C(F)(F)C(F)(F)F |  | 3.35 µM (active) |

test system: TTR (gene 7276); experiment: CCTE_GLTED_hTTR_0.125uM: CCTE's human Transthyretin (hTTR) Inhibition Assay, with 0.125uM TTR, Great Lakes Toxicology and Ecology Division (GLTED) Lab (AID 2284431);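 further: hits lower the fluorescence signal relative to DMSO baseline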
Summary of the method: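 Fluorescence (380 ex, 475 em) reported the ANSA probe remaining bound to 0.125uM human transthyretin. Chemicals were incubated with the protein for 2 hours; activity was scored as loss of signal against DMSO negative control.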

| SMILES | AC50 |
| --- | --- |
| CCOP(=S)(OCC)Oc1nc(Cl)c(Cl)cc1Cl | 0.376 µM (active) |
| COP(=S)(OC)Oc1ccc(Sc2ccc(OP(=S)(OC)OC)cc2)cc1 | 0.537 µM (active) |
| COP(=O)(OC)O/C(=C\Cl)c1cc(Cl)c(Cl)cc1Cl | 1.18 µM (active) |
| CCCCCCCCc1ccc(O)cc1 | 1.2 µM (active) |
| COc1cc(-c2ccc(N)c(OC)c2)ccc1N | 104 nM (active) and 2.64 µM (active) |
| O=C1C(Cl)=C(Cl)C(=O)c2ccccc21 | 3.67 µM (active) |
| CCOP(=S)(OCC)SCSP(=S)(OCC)OCC | 1.57 µM (active) |
| CC(C)(C)CC(C)(C)c1ccc(O)cc1 | 13.1 µM (active) |
| ClC(Cl)=C(Cl)C(Cl)=C(Cl)Cl | 9.92 µM (active) |
| O=C(O)C(F)(F)C(F)(F)C(F)(F)C(F)(F)C(F)(F)C(F)(F)F | 0.236 µM (active) |
| CC(C)(c1ccccc1)c1ccc(O)c(C(C)(C)c2ccccc2)c1 | 0.241 µM (active) |
| O=[N+]([O-])c1ccc(O)c([N+](=O)[O-])c1 | 0.155 µM (active) |
| O=C(O)C(F)(F)C(F)(F)C(F)(F)C(F)(F)C(F)(F)C(F)(F)C(F)(F)C(F)(F)C(F)(F)C(F)(F)F | 0.783 µM (active) |
| CCC(C)(C)c1ccc(O)c(C(C)(C)CC)c1 | 3.18 µM (active) |
| Oc1ccc(-c2ccccc2)cc1 | 2.83 µM (active) |
